Screening results (PubChem BioAssay)
NS1 inh: qHTS Assay for Inhibitors of Influenza NS1 Protein Function | actives 0.4% (n = 270,000) | Potency, µM (series often up to 46.1 µM) | AID 2326, 2010; calls by dose curve; also: actives are rising curves; nearly all actives have a fitted effect of over 50% in size
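A cell-based growth assay was used: compounds that relieve NS1-induced slow growth of budding yeast raise OD600. Assay medium was yeast nitrogen base with ammonium sulphate and -URA supplement, pH 6.0, with 2% galactose.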
SARS PLpro yeast: qHTS of Yeast-based Assay for SARS-CoV PLP | AID 485353, 2010 | actives 0.19% (n = 330,000) | S. cerevisiae expressing SARS-CoV PLpro, growth rescue | Potency, µM (doses to about 32.9 µM), most hits filed as activators; calls by dose curve; also: nearly all actives have a fitted effect of over 55% in size
Pf growth 48h: Primary qHTS for delayed death inhibitors of the malarial parasite plastid, 48 hour incubation; Potency, µM (top dose mostly 28.7 µM), usual class: inhibitors; P. falciparum luciferase growth in erythrocytes, 48 h; actives 5.9% (n = 310,000); AID 504832, 2011
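Cell-based growth assay: transgenic P. falciparum expressing firefly luciferase, cultured in red cells within RPMI 1640 containing 0.5% w/v Albumax, 24 mM bicarbonate and gentamycin. A drop in luciferase activity indicates inhibition.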
Pf growth 96h: Primary qHTS for delayed death inhibitors of the malarial parasite plastid, 96 hour incubation; AID 504834, 2011; Potency, µM (series often up to 28.7 µM), most hits filed as inhibitors; actives 6.9% (n = 320,000); P. falciparum luciferase reporter growth, 96 h
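Luminescence readout: decreased luciferase signal marks inhibited growth of reporter-expressing P. falciparum in infected red cells (2% hematocrit, 0.05% parasitemia final), exposed to compound two generations (96 h, 37 C, 5% CO2).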
Shiga toxin inh: A qHTS for Small Molecule Inhibitors of Shiga Toxin; Vero cells, Shiga toxin protein synthesis inhibition reporter; actives 9.2% (n = 290,000); AID 2315, 2010; inhibition, % at 38.7 µM; in the data active = inhibition mostly above about 28%, no sharp cut-off; inactive = mostly below about 43%
CHX counter: Cycloheximide Counterscreen for Small Molecule Inhibitors of Shiga Toxin. cell reporter, cycloheximide protein synthesis inhibition counterscreen. max response, %. actives 12% (n = 300,000). AID 2314, 2010; in the data active = max response mostly above about 13%, no sharp cut-off; inactive = mostly below about 14%; also: read at 38.3 µM for the half of the compounds with a filed dose
Hits are given with their value; – = inactive; ? = inconclusive; · = not tested or not shown; + = active, no number; [ ] = another dose, or the depositor's remark. An excerpt weighted towards active compounds, which were near 21% of everything screened. Unless noted, calls follow the shape of the dose curve; as a rule, active = well fitted inhibition curve with a large enough effect; inconclusive = small, poorly fitted or top-dose-only effect, or another doubt; inactive = no such curve, though single readings can be large or run the other way.

SMILES	NS1 inh	SARS PLpro yeast	Pf growth 48h	Pf growth 96h	Shiga toxin inh	CHX counter
Cc1noc(C)c1C(=O)OCC(=O)Nc1ccc(S(N)(=O)=O)cc1	·	–	–	–	·	·
COCC(C)n1c(C)cc(C(=O)CSc2ncccn2)c1C (centres undefined)	·	–	–	–	72	36
Cc1ccc(C(NC(=O)/C=C\c2ccc3c(c2)OCO3)C(=O)Nc2ccc3c(c2)OCO3)cc1 (centres undefined)	–	–	–	–	–	–
CN(CCC1CCCCO1)C(=O)c1cc(COc2ccc(F)cc2F)on1 (centres undefined)	–	–	–	–	–	20.9
CC(=O)NCC(=O)OCC(=O)Nc1nc(-c2ccccc2)cs1	·	–	–	–	63.4	16.3
Cc1ccc(C2c3c(oc4ccc(Cl)cc4c3=O)C(=O)N2CCCN2CCOCC2)o1 (centres undefined)	–	–	?	?	–	9.5
NC(=O)c1cccc2c1C(=O)N(C1CCCCC1)C2	–	–	–	9.3µM	–	–
C=CS(=O)(=O)N(Cc1ccc(Cl)c(Cl)c1)C[C@@H](O)CO	·	–	·	·	·	·
O=C(Nc1ccc(N2CCOCC2)cc1)C1CCN(S(=O)(=O)c2ccc3c(c2)OCCO3)CC1	·	–	8.3µM	?	–	–
S=C(NCc1ccccn1)Nc1ccc(Cl)cc1Cl	–	–	–	–	–	45
COc1cccc(NC(=O)CCS(=O)(=O)c2ccc(Br)cc2)c1	–	–	–	–	–	–
CN(C)c1ccc(CNc2ccccn2)cc1	–	?	–	–	43	27
O=[N+]([O-])c1ccccc1S(=O)(=O)Nc1ccc(-c2ccc3nncn3n2)cc1	·	–	–	–	·	·
CCOc1ccc(N(CC(=O)Nc2cccc(C)c2)S(C)(=O)=O)cc1	–	–	–	?	86.1	54.0
Cn1c2c(c(=O)n(C)c1=O)C(C(F)(F)F)(C(F)(F)F)N=C(C1CCCCC1)N2	–	–	–	?	–	–
CCCn1ccnc1SCC(=O)Nc1c(C)n(C)n(-c2ccccc2)c1=O	·	–	?	–	·	·
Nc1nc(N2CCN(C(=O)c3ccco3)CC2)nc2ccccc12	–	–	?	–	67	28
COc1ccccc1NC(=O)CSc1nnc(-c2ccccc2)o1	–	–	·	?	–	–
CC1=C(C(=O)Nc2ccccc2)C(c2cccs2)n2nnnc2N1 (centres undefined)	–	–	?	–	–	–
COc1ccc(C2=N[C@@H](C(C)C)CO2)cc1	·	·	·	·	+	64
Cc1nn(-c2ccccn2)c2c1C(c1ccccc1Cl)C1=C(N2)c2ccccc2C1=O (centres undefined)	–	–	?	12µM	–	–
COc1cccc(C2C3=C(CCCC3=O)Nc3nc(-c4cc(OC)c(OC)c(OC)c4)nn32)c1 (centres undefined)	–	–	?	?	–	–
Cc1cc(OCC(=O)NC(Cc2ccc(Cl)cc2)C(=O)O)c2c(C)cc(=O)oc2c1 (centres undefined)	–	–	–	–	–	–
O=C(O)c1ccc2nc(-c3cc4cccc(O)c4oc3=O)[nH]c2c1	·	–	–	–	·	·
Cc1ccc2[nH]c3c(c2c1)CCNC3=O	–	–	–	?	–	–
SMILES	NS1 inh	SARS PLpro yeast	Pf growth 48h	Pf growth 96h	Shiga toxin inh	CHX counter
CC1Oc2ccccc2OC1(O)c1ccc2ccccc2n1 (centres undefined)	–	–	–	–	–	–
O=C(Nc1ccc(Cl)cn1)c1ccccc1SCc1ccccc1	–	–	–	–	–	–
NCCCNCCCCNCCCN	–	–	·	·	·	·
Cc1ccc(CC(=O)NCc2ccc3c(c2)OCO3)cc1	–	·	–	–	–	–
Cc1ccc(C)c(CN2C(=O)C3CCCN3c3ccc(S(=O)(=O)N4CCOCC4)cc32)c1 (centres undefined)	–	?	1µM	?	–	–
O=C(NCc1ccc(-c2nc3ccccc3s2)cc1)c1ccco1	–	–	?	–	71	34
CC(C)CC(=O)NC(=S)Nc1ccccc1F	–	·	–	–	–	–
CCc1ccc2nc3n[nH]c(N)c3cc2c1	–	–	–	–	75	45
COc1ccccc1N1CCN(CC(=O)c2c(C)n(C)c3ccccc23)CC1	–	–	?	?	–	–
OC(c1ccccc1)(c1ccccc1)C1CCN(C(=S)NCCc2ccccc2)CC1	–	–	?	?	–	–
O=C(NCc1ccccc1)C1CCC(=O)N(CCCN2CCCC2=O)C1 (centres undefined)	–	–	–	–	–	–
CCOc1ccc2nc(SCC(=O)Nc3ccc4[nH]c(=O)[nH]c4c3)[nH]c2c1	·	–	?	–	·	·
OC1CCCN(CC(O)COC(c2ccc(F)cc2)c2ccc(F)cc2)C1 (centres undefined)	–	–	2.6µM	2.1µM	–	–
COc1ccccc1CNC(=O)c1c(-c2ccccc2Cl)noc1C	–	–	10µM	–	–	–
O=C(NC1CCCCCCC1)c1cc(F)c(F)cc1Cl	–	–	–	?	83.1	26.0
Cc1nc2ccc(NC(=O)Cc3ccc4c(c3)OCCO4)cc2s1	–	–	–	–	–	–
Cc1cccc(C)c1OCCNC(=O)CCC(=O)c1ccccc1	–	?	–	–	–	–
COC(=O)c1ccc(CNC(=O)C2CCC(=O)N(C3CCCCCC3)C2)cc1 (centres undefined)	–	–	–	–	–	–
COCCNC(=O)C(Cc1c[nH]c2ccccc12)NC(=O)OCc1ccccc1 (centres undefined)	–	–	–	–	–	–
Cc1ccccc1OCC(=O)NNC(=O)Cn1[nH]c(=O)c2ccccc2c1=O	·	–	·	·	·	·
Cc1ccc(-c2nc3ccccc3o2)cc1NC(=O)c1ccc2c(c1)OCO2	–	–	–	·	125.7	50.3
COc1ccc(NC(=O)COc2ccc(S(=O)(=O)N3CCOCC3)cc2C)cc1OC	–	–	–	?	–	–
O=C(COc1ccc2ccccc2c1)N1CCN(c2ccccc2)CC1	·	–	–	–	·	·
COc1ccc(COc2cc(-c3cccc(OC)c3)nc3ccc(NC(=O)c4ccc(C)cc4)cc23)cc1	–	–	?	3.3µM	–	–
O=C(Nc1ccc2c(c1)OCO2)c1c(Cl)nc2sccn12	–	–	–	–	103	25
O=C(N/N=C/c1ccccn1)c1ccccc1	–	–	?	–	71	48
